Data taken from PubChem BioAssay AID2283174 (EPA ToxCast).
Calls of active or inactive are those of the source. How the source made its calls: active means hit-call score of the fitted dose curve at least 0.9, where 1 is the maximum; inactive means score below 0.9.

Biological target: human Mitogen-Activated Protein Kinase 11 (MAPK 11), MAPK11 (gene 5600) (UniProt Q15759)
Test: NVS_ENZ_hMAPK11: NovaScreen (NVS) Enzymatic Assay for human Mitogen-Activated Protein Kinase 11 (MAPK 11)
Description: NVS_ENZ_hMAPK11 is a biochemical, single-readout assay that uses extracted gene-proteins in a cell-free assay. Measurements were taken 0 hour after chemical dosing in a 384-well plate.NVS_ENZ_hMAPK11 is one of one assay component(s) measured or calculated from the NVS_ENZ_hMAPK11 assay. It is designed to make measurements of enzyme activity, a form of enzyme reporter, as detected with fluorescence intensity signals by Fluorescence and electrophoretic mobility shift technology.Data from the assay component NVS_ENZ_hMAPK11 was analyzed into 1 assay endpoint. This assay endpoint, NVS_ENZ_hMAPK11, was analyzed in the positive analysis fitting direction relative to DMSO as the negative control and baseline of activity. Using a type of enzyme reporter, loss-of-signal activity can be used to understand changes in the enzymatic activity as they relate to the gene MAPK11. Furthermore, this assay endpoint can be referred to as a primary readout, because this assay has produced multiple assay endpoints where this one serves a enzymatic activity function. To generalize the intended target to other relatable targets, this assay endpoint is annotated to the kinase intended target family, where the subfamily is serine/threonine kinase.
Binding assays used specific radioligands (tritiated, iodinated) with non-radioactive competitive displacement ligands in agonist or antagonist protocols (as indicated) and various reference compounds and inhibitors to titrate specific binding to receptors and transporters. Most enzyme assays (CYPs, kinases, phosphatases, proteases, HDACs) used recombinant protein and specific substrates (fluorescence mostly, some colorimetric and radioactive) and inhibitors, followed by a biochemical separation of substrate and product. All assays for the biochemical HTS were initially run in duplicate at a single concentration (10 uM for CYP450 assays and 25 uM for all others). Assay-chemical combinations meeting a pre-defined threshold (e.g., 30% inhibition and other criteria defined below) were then run in singleton concentration-response format with maximum concentration of 20 uM for CYPs and 50 uM for all others. Each assay was run with positive and negative controls, and concurrent controls on every plate. The follow-up (secondary) screen tested active chemical-pairs in concentration series, as well as a few additional assays not tested in the primary screen, some selected negative inactives, and several cases re-run in the concentration series for confirmatory purposes.

human Mitogen-Activated Protein Kinase 11 (MAPK 11), MAPK11 (gene 5600), sequence (Q15759 whole entry, looked up): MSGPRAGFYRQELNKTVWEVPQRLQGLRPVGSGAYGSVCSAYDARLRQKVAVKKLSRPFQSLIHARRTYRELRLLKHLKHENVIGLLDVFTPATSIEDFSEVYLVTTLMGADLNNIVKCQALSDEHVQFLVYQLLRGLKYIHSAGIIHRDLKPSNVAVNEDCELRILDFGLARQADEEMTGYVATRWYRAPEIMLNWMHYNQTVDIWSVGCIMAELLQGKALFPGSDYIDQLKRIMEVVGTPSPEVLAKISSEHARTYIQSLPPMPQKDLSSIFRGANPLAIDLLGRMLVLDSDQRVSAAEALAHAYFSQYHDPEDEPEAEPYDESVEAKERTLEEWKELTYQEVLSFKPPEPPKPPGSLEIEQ

Row | SMILES | outcome | AC50
1 | CCCCC(CC)COC(=O)c1ccccc1C(=O)O (stereo unspecified) | inactive | 
2 | S=C(S)NCCNC(=S)S.[Mn+2].[S-]C([S-])=NCCN=C([S-])[S-].[Zn+2] |  | 16.6 µM (active)
3 | COCCO | inactive | 
4 | C#CCOC(=O)[C@@H](C)Oc1ccc(Oc2ncc(Cl)cc2F)cc1 | inactive | 
5 | S=C([S-])NCCNC(=S)[S-].[Mn+2] |  | 24.4 µM (active)
6 | CC(C)(c1ccc(O)cc1)c1ccc(O)cc1 | inactive | 
